# Laboratory results published in the supplement of paper PMC3334620.
# Over roughly 33,000 sequences, “E-score (-0.5 to 0.5)” has its median near -0.012; the highest 2% begin near 0.29. Only a selection was taken, and the highest values are over-represented in it overall.
# Target: T1, Ybr033w (UniProt P38073)
# T1 sequence: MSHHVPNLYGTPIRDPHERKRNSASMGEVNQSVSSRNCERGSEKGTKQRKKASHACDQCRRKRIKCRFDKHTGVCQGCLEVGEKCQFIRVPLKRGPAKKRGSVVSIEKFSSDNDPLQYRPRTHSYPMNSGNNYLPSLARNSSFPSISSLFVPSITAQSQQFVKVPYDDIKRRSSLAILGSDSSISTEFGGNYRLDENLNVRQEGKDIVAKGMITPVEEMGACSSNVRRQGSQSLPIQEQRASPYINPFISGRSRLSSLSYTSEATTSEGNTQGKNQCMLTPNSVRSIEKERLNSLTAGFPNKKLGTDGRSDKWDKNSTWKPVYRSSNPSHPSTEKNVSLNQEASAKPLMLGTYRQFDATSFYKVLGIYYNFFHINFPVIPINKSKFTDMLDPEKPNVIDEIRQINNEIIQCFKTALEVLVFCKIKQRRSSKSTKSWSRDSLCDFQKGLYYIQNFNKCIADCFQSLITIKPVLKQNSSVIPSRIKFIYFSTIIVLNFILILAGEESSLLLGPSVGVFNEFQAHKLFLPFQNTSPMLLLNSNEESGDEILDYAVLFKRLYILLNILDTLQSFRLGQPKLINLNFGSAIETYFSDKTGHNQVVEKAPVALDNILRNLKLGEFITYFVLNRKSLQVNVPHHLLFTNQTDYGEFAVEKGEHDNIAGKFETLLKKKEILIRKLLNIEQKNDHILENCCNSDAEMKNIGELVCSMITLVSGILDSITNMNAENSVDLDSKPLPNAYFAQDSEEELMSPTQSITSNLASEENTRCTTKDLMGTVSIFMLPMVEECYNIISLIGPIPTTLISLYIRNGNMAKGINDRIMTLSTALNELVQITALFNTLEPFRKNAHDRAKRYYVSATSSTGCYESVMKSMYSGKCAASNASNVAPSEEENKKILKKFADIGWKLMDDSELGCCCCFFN
# Assay: PBM E-score (8-mer binding enrichment) (E-score (-0.5 to 0.5)); higher = stronger / more preferred TF binding
# Settings: protein concentration: 200 nM; construct: GST-full length
# How it was run: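 The E-score, a modified Wilcoxon-Mann-Whitney statistic, was computed by the Universal PBM Analysis Suite for every ungapped eight-base word pooled with its reverse complement. Scans behind it were normalised with masliner after bound GST-tagged yeast transcription factors were detected with fluorescent anti-GST. The proteins, at about 100-200 nM, had been applied to universal all-10-mer Agilent arrays made double-stranded by primer extension.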
row,Sequence,PBM E-score
1,AATTTTTA,0.256
2,GCTGAGGA,-0.194
3,GGTAAATA,0.225
4,GATCTATA,0.157
5,AATAATAG,0.202
6,AGGTTACC,0.0897
7,TCTCCAGA,-0.189
8,CAACCGAC,0.107
9,ATTAAAAG,0.223
10,AACAAACC,0.105
11,ATAATATG,0.273
12,CTGTTGCC,-0.136
13,ATCAATTC,0.125
14,AACAAATT,0.374
15,CTATGCGA,-0.0724
16,GAGACCAA,0.0622
17,AGTGGAAA,0.146
18,ATAATCTC,0.293
19,TATACTGA,0.351
20,AGCTCTGC,-0.255
21,ATATTATG,0.315
22,ACTATATA,0.309

row,Sequence,PBM E-score
1,CTTAGAAA,0.138
2,GAATCCGA,-0.108
3,GCGAACAA,0.183
4,ATAATAAG,0.18
5,ATATTAAG,0.285
6,GAGTAGTA,0.163
7,AGTAGTTC,0.307
8,ATTAACTG,0.333
9,AAATCGCT,-0.173
10,ACAATATA,0.264
11,CTTCCATC,-0.00237
12,CAAAAGTA,0.16
13,ATTATGTC,0.17
14,AAGCTAAA,0.107
15,GAATATAC,0.141
16,AATTGATG,0.309
17,GGATAGTA,0.206
18,GGGAATAC,-0.0369
19,AGCCCAAT,-0.125
20,ATTAGAGA,0.115
21,GACTTATC,-0.152
22,ATTTTGTA,0.246

row,Sequence,PBM E-score
1,CATTGGGC,-0.222
2,AGGAACAG,-0.0964
3,AATTTTAT,0.331
4,CAAGGTGA,-0.103
5,CTAATAAC,0.216
6,GAAAATGA,0.085
7,ATATTTTC,0.342
8,GACAAATC,0.24
9,GATTTTCA,0.205
10,AGAAAATC,0.232
11,GGAATATA,0.291
12,ATTATTAG,0.152
13,ATAATTCG,0.294
14,GTAATTTA,0.218
15,GAGCCCTA,-0.201
16,GCGAGACA,-0.0827
17,CATAGGAA,0.0524
18,ATATTCTG,0.157
19,AAGTTGAG,0.0874
20,TTCCACAA,0.314
21,AATCACCG,-0.0481
22,CCTACCAC,-0.155

row,Sequence,PBM E-score
1,GAGCTGCA,-0.284
2,TATAAATA,0.289
3,GAATAGTA,0.183
4,TAATATGA,0.284
5,CGAGTGGC,-0.32
6,GGAACAAA,0.45
7,AAATAAGC,0.0677
8,GATACTGA,0.0886
9,GTCTATCA,0.0657
10,AACATTTA,0.296
11,AGCAATGA,0.13
12,ACTGGATG,-0.0668
13,TACTGGCA,-0.0764
14,ACTTATAC,0.244
15,ATAGTAGC,0.16
16,AGCACTCC,-0.0492
17,ACTAATAC,0.228
18,CGCGATCA,0.0933
19,GTCTGAGA,-0.163
20,TGGAGAAA,0.133
21,AATCGAAG,0.108
